# Results published in ChEMBL document CHEMBL2218924, “A broad activity screen in support of a chemogenomic map for kinase signalling research and drug discovery” (Biochem J, 2013).
# Tests used:
# [1] = biological target: Platelet-derived growth factor receptor alpha (Homo sapiens) (UniProt P16234); settings: at 1 µM
# [2] = biological target: Platelet-derived growth factor receptor alpha (Homo sapiens) (UniProt P16234); settings: at 10 µM
# [3] = biological target: Platelet-derived growth factor receptor beta (Homo sapiens) (UniProt P09619); settings: at 1 µM
# [4] = biological target: Platelet-derived growth factor receptor beta (Homo sapiens) (UniProt P09619); settings: at 10 µM
# [5] = biological target: T1, 3-phosphoinositide-dependent protein kinase 1 (Homo sapiens) (UniProt O15530); settings: at 1 µM
# T1 sequence (whole entry): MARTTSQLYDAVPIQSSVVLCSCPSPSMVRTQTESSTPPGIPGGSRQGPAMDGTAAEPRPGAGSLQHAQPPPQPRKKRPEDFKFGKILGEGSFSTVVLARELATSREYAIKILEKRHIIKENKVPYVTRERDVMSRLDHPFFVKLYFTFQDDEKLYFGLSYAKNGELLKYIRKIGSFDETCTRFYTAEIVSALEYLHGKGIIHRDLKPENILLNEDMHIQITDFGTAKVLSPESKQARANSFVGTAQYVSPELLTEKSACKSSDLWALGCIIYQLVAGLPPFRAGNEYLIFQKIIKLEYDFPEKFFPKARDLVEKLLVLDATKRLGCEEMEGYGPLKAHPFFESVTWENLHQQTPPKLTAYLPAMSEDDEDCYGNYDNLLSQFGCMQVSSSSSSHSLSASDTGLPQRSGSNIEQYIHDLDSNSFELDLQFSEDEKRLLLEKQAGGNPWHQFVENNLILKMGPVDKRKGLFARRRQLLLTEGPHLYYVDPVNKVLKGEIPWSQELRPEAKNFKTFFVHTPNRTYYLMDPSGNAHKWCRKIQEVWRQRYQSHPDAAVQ
# [6] = biological target: T1, 3-phosphoinositide-dependent protein kinase 1 (Homo sapiens); settings: at 10 µM
# [7] = biological target: cAMP-dependent protein kinase catalytic subunit alpha (Homo sapiens) (UniProt P17612); settings: at 10 µM
# [8] = biological target: RAC-gamma serine/threonine-protein kinase (Homo sapiens) (UniProt Q9Y243); settings: at 10 µM
# [9] = biological target: cAMP-dependent protein kinase catalytic subunit alpha (Homo sapiens) (UniProt P17612); settings: at 1 µM
# [10] = biological target: RAC-gamma serine/threonine-protein kinase (Homo sapiens) (UniProt Q9Y243); settings: at 1 µM
# RAC-gamma serine/threonine-protein kinase (Homo sapiens), sequence (Q9Y243 whole entry): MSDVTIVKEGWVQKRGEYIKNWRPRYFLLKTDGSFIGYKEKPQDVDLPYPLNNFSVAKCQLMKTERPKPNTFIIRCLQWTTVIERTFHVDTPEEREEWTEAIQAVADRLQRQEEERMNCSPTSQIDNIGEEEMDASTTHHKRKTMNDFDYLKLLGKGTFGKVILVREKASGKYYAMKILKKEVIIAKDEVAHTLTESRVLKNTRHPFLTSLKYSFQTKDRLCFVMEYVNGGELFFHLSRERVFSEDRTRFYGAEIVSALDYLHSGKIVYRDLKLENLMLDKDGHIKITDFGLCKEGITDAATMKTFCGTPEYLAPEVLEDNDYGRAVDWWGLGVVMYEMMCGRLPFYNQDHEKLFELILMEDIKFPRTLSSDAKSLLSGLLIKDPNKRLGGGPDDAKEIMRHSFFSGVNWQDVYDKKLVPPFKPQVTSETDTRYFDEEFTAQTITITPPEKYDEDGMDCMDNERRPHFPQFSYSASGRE
# Platelet-derived growth factor receptor beta (Homo sapiens), sequence (P09619 whole entry): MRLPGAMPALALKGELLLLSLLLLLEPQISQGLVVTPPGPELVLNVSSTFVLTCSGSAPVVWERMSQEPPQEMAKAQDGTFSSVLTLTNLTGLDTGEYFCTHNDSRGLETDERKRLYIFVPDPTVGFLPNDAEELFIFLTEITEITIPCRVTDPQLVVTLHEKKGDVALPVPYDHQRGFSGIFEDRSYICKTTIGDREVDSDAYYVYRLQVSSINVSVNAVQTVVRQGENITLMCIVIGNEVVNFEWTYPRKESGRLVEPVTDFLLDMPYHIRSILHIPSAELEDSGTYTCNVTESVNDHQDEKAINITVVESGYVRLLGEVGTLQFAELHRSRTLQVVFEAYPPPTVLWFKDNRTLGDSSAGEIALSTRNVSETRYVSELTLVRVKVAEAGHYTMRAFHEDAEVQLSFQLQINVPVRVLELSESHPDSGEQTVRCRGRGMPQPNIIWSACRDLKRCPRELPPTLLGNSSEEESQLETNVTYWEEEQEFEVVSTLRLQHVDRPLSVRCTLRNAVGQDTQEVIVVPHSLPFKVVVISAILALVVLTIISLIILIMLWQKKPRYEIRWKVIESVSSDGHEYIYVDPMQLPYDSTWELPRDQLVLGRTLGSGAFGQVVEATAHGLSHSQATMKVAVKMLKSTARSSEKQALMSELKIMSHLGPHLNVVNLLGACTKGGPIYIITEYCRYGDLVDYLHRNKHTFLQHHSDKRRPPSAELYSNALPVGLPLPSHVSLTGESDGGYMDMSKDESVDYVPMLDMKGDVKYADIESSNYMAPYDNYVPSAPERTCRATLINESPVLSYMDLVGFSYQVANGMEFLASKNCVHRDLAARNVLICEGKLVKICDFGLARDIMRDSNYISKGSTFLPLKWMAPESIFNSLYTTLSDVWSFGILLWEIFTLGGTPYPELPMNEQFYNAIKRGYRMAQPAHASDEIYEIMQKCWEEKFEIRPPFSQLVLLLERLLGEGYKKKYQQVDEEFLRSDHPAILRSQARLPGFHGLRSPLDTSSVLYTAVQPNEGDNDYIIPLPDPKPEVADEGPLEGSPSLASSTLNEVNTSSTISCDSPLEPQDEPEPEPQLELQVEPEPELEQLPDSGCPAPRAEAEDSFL
# Platelet-derived growth factor receptor alpha (Homo sapiens), sequence (P16234 whole entry): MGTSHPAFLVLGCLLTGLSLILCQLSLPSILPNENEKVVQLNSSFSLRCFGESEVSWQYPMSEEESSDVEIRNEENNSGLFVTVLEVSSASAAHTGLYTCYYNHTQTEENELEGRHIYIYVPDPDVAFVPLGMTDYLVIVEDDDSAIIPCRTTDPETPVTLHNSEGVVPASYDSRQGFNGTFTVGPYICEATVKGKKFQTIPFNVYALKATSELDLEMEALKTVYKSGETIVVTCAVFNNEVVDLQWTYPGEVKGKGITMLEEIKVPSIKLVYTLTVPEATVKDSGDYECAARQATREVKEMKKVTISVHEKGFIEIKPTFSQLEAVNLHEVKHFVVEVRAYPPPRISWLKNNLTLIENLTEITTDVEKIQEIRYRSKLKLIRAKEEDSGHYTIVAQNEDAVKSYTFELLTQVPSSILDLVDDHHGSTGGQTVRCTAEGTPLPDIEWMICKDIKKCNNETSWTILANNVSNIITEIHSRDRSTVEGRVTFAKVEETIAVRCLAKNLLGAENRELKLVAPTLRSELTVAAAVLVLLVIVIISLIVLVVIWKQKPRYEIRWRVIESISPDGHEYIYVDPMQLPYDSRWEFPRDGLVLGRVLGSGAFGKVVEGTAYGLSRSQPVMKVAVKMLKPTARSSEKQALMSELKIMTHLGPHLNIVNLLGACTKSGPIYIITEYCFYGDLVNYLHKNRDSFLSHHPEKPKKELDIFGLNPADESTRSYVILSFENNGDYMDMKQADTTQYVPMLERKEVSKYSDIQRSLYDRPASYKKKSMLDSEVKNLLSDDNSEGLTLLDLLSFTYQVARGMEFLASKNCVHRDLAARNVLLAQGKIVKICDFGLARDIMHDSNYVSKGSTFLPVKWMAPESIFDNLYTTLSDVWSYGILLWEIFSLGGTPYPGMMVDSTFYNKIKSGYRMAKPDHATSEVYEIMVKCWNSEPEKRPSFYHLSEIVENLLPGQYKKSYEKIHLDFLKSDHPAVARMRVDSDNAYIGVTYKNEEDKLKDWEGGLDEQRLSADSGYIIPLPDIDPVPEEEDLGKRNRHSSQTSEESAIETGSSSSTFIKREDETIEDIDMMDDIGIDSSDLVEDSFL
SMILES,residual activity [1],residual activity [2],residual activity [3],residual activity [4],residual activity [5],residual activity [6],residual activity [7],residual activity [8],residual activity [9],residual activity [10]
Nc1ncnc2[nH]nc(Nc3ccc(F)cc3)c12,105%,111%,107%,109%,92%,40%,77%,71%,–,–
Cn1c2ccccc2c2c3c(c4c5ccccc5n(CCC#N)c4c21)CNC3=O,98%,76%,–,–,6%,6%,–,–,–,–
c1ccc(-c2cnc(Nc3ccc(OCCN4CCCC4)cc3)s2)cc1,7%,1%,3%,0%,113%,114%,133%,–,78%,–
O=C(O)/C=C/c1cc(Br)c(Br)c(Br)c1Br,100%,103%,–,–,107%,99%,71%,61%,96%,105%
COc1cc2nccc(Oc3ccc(NC(=S)NC(=O)c4ccccc4C)cc3)c2cc1OC,7%,2%,31%,9%,–,–,–,72%,90%,94%
CCOC(=O)c1c(C)[nH]c(/C=C2\C(=O)Nc3ccccc32)c1C,43%,45%,90%,92%,–,–,–,–,–,–
Nc1ncnc2c1c(-c1ccc(Oc3ccccc3)cc1)cn2C1CCCC1,17%,4%,54%,6%,104%,95%,88%,71%,85%,98%
N#C/C(=C\c1ccc(O)c(O)c1)C(=O)NCc1ccccc1,122%,100%,–,–,–,–,75%,83%,76%,–
COc1ccc2c(c1)c(C1=C(c3c[nH]c4ccccc34)C(=O)NC1=O)cn2CCCN(C)C,106%,66%,–,63%,62%,14%,17%,9%,37%,30%
CN(C)S(=O)(=O)c1ccc2c(c1)/C(=C/c1cc3c([nH]1)CCCC3)C(=O)N2,33%,29%,80%,90%,–,–,–,88%,–,92%
O=C(c1ccccc1)c1ccc(N2CCOCC2)cc1O,113%,92%,116%,99%,–,–,81%,–,69%,–
Cn1sc(=O)n(Cc2ccccc2)c1=O,100%,100%,–,–,–,–,89%,84%,91%,85%
NCCNc1ncc(C(N)=O)c(Nc2cccc(C(F)(F)F)c2)n1,107%,74%,–,–,–,–,141%,43%,114%,–
O=C1NC(=O)c2c1c1c3ccccc3[nH]c1n1cncc21,96%,92%,88%,92%,56%,39%,88%,64%,82%,84%
O=C1Cc2c([nH]c3ccc([N+](=O)[O-])cc23)-c2ccccc2N1,109%,112%,107%,100%,45%,45%,–,–,–,118%
O=C(CCCc1ccc(-c2ccccc2F)cc1)Nc1ccc(O)cc1,103%,–,102%,125%,105%,90%,128%,87%,107%,109%
CC(C)(C)n1nc(Cc2cccc3ccccc23)c2c(N)ncnc21,116%,72%,99%,71%,108%,117%,8%,44%,34%,92%
NC(=O)Nc1sc(-c2ccc(F)cc2)cc1C(N)=O,41%,20%,89%,55%,57%,17%,82%,55%,92%,85%
CC(C)(C)c1nc2c3ccc(F)cc3c3c(=O)[nH]ccc3c2[nH]1,102%,–,–,–,3%,1%,–,63%,–,60%
CCCC(=O)Oc1ccc2[nH]c(C(=O)c3cc4ccccc4[nH]3)cc2c1,108%,85%,99%,93%,–,–,89%,103%,88%,102%

SMILES,residual activity [1],residual activity [2],residual activity [3],residual activity [4],residual activity [5],residual activity [6],residual activity [7],residual activity [8],residual activity [9],residual activity [10]
O=C1Nc2ccc(Cl)cc2/C1=C/c1cc(Cl)c(O)c(Cl)c1,60%,10%,75%,25%,–,–,66%,80%,68%,96%
COc1ccc(-c2cnc3c(-c4ccsc4)cnn3c2)cc1,99%,92%,–,–,–,–,82%,–,80%,–
COc1cc2ncnc(Nc3cccc(Cl)c3)c2cc1OC,104%,87%,102%,103%,–,–,101%,–,111%,112%
CCN(CC)CCNC(=O)c1c(C)[nH]c(/C=C2\C(=O)Nc3ccc(Cl)cc32)c1C,2%,1%,1%,1%,78%,39%,–,33%,81%,79%
O=C(Nc1ccc(Cl)cc1)c1ccccc1NCc1ccncc1,39%,7%,46%,4%,–,–,–,–,–,–
O=C(c1cc2cc(O)ccc2[nH]1)c1cc2cc(O)ccc2[nH]1,46%,6%,35%,6%,79%,23%,–,–,74%,–
COc1cc2c(cc1OC)-c1n[nH]c(Nc3cccc(F)c3)c1C2,2%,1%,11%,1%,104%,106%,98%,109%,–,–
Oc1cccc(-c2nc(N3CCOCC3)c3oc4ncccc4c3n2)c1,127%,–,–,98%,–,–,85%,95%,95%,95%
CCCCc1c(-c2ccc(OC)cc2)[nH]c2nccnc12,105%,111%,104%,105%,70%,65%,–,–,86%,119%
O=c1c(-c2ccc(F)cc2)c(-c2ccncc2)[nH]n1-c1ccc(Cl)cc1,–,–,100%,99%,–,–,–,65%,–,–
O=C(Nc1nc2ccccc2n1CCN1CCOCC1)c1cccc([N+](=O)[O-])c1,–,–,104%,81%,104%,81%,80%,84%,–,103%
O=C1NC(=O)C(c2c[nH]c3ccccc23)=C1c1c[nH]c2ccccc12,–,77%,–,83%,71%,18%,55%,36%,–,100%
COc1ccc(CNC(=O)Nc2ncc([N+](=O)[O-])s2)cc1,–,–,101%,100%,–,–,–,–,109%,–
Nc1nc(Nc2ccc(S(N)(=O)=O)cc2)nn1C(=O)c1c(F)cccc1F,–,–,108%,82%,68%,21%,–,–,–,110%
O=C1NC(=O)C(c2cn(CCCn3ccnc3)c3ccccc23)=C1Nc1ccccc1,–,–,–,–,39%,8%,43%,15%,69%,50%
CC(C)[C@H](CO)Nc1nc(Nc2cc(N)cc(Cl)c2)c2ncn(C(C)C)c2n1,–,–,–,92%,–,–,87%,–,93%,–
O=S(=O)(NCCNC/C=C/c1ccc(Br)cc1)c1cccc2cnccc12,–,–,–,–,–,–,6%,4%,2%,31%
O=C1NC(=O)C(c2cn(CCCO)c3ncccc23)=C1c1cnccn1,–,–,–,96%,–,–,–,89%,–,98%
O=C1Cc2c([nH]c3ccc(Br)cc23)-c2ccccc2N1,–,–,–,–,–,–,94%,–,89%,–
Nc1n[nH]c2nc3ccccc3nc12,–,–,–,–,–,85%,–,93%,–,87%

SMILES,residual activity [1],residual activity [2],residual activity [3],residual activity [4],residual activity [5],residual activity [6],residual activity [7],residual activity [8],residual activity [9],residual activity [10]
Nc1ncnc2c1cnn2-c1ccccc1,–,101%,–,–,–,87%,–,73%,–,–
O=C1Nc2ccccc2/C1=C\c1c(Cl)[nH]c2ccccc12,–,–,–,–,–,85%,–,–,–,–
O=S(=O)(c1cccc2cnccc12)N1CCCNCC1,–,–,–,–,–,–,17%,55%,53%,–
N#C/C(=C1/Nc2ccccc2S1)c1ccnc(NCCc2cccnc2)n1,–,–,–,–,–,–,–,16%,–,89%
O=C(NC(NC(=S)Nc1ccc(F)c([N+](=O)[O-])c1)C(Cl)(Cl)Cl)C(c1ccccc1)c1ccccc1 (stereo unspecified),–,–,97%,96%,103%,87%,–,69%,–,98%
CSc1nc(-c2ccc(F)cc2)c(-c2ccnc(NC(C)c3ccccc3)c2)[nH]1 (stereo unspecified),–,–,–,–,–,–,133%,–,101%,–
Fc1ccc(-c2nc3n(c2-c2ccncc2)CCS3)cc1,–,–,123%,128%,–,–,84%,–,94%,–
COc1cc2nccc(Oc3ccc(NC(=O)Nc4cc(C)on4)c(Cl)c3)c2cc1OC,–,–,13%,2%,–,–,98%,–,108%,–
O=C1C(Cl)=C(N2C(=O)CCC2=O)C(=O)c2ccccc21,–,–,95%,93%,–,–,84%,87%,95%,89%
CC(C)c1nn(-c2c(Cl)cccc2Cl)c2nc(Cc3ccc(OCCO)cc3)[nH]c(=O)c12,–,–,103%,105%,101%,99%,89%,89%,90%,93%
NC(=O)c1ccc(-c2nc(-c3ccc4c(c3)OCCO4)c(-c3ccccn3)[nH]2)cc1,–,–,–,75%,–,–,96%,94%,92%,98%
O=c1cc(N2CCNCC2)oc2c(-c3ccccc3)cccc12,–,–,99%,88%,–,–,83%,85%,72%,85%
Nc1nccc(-c2c(-c3ccc(F)cc3)ncn2C2CCNCC2)n1,–,–,–,–,–,–,64%,–,–,–
O=c1cc(N2CCOCC2)oc2c1ccc1ccccc12,–,–,98%,–,–,–,104%,102%,101%,111%
N#Cc1c(NC(=O)c2cccc3ccccc23)sc2c1CCCC2,–,–,–,92%,–,–,91%,81%,–,–
CCCCc1c(-c2ccc(O)cc2)[nH]c2nccnc12,–,–,–,–,60%,31%,–,–,–,–
CN([C@@H](Cc1ccc(OS(=O)(=O)c2cccc3cnccc23)cc1)C(=O)N1CCN(c2ccccc2)CC1)S(=O)(=O)c1cccc2cnccc12,–,–,–,98%,–,–,–,60%,–,–
Cc1cc(C)c(/C=C2\C(=O)Nc3ccccc32)[nH]1,–,–,–,–,–,–,–,–,–,101%
